# The list is not random: actives were taken first. Their share in the collection is about 0.92%.
# BLM inh: inhibitors of human Bloom syndrome helicase BLM. P54132. recombinant BLM DNA unwinding, fluorescence dequenching. Potency, µM (series often up to 56.1 µM), for the others: at the top dose activity change, negative = inhibition, hits mostly inhibitors. 0.2% of 350,000 active. AID 2528;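 note: plate controls were vehicle for no effect and no enzyme for full effect; nearly all actives have a fitted effect of over 35% in size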
# Target sequence (P54132 whole entry, looked up): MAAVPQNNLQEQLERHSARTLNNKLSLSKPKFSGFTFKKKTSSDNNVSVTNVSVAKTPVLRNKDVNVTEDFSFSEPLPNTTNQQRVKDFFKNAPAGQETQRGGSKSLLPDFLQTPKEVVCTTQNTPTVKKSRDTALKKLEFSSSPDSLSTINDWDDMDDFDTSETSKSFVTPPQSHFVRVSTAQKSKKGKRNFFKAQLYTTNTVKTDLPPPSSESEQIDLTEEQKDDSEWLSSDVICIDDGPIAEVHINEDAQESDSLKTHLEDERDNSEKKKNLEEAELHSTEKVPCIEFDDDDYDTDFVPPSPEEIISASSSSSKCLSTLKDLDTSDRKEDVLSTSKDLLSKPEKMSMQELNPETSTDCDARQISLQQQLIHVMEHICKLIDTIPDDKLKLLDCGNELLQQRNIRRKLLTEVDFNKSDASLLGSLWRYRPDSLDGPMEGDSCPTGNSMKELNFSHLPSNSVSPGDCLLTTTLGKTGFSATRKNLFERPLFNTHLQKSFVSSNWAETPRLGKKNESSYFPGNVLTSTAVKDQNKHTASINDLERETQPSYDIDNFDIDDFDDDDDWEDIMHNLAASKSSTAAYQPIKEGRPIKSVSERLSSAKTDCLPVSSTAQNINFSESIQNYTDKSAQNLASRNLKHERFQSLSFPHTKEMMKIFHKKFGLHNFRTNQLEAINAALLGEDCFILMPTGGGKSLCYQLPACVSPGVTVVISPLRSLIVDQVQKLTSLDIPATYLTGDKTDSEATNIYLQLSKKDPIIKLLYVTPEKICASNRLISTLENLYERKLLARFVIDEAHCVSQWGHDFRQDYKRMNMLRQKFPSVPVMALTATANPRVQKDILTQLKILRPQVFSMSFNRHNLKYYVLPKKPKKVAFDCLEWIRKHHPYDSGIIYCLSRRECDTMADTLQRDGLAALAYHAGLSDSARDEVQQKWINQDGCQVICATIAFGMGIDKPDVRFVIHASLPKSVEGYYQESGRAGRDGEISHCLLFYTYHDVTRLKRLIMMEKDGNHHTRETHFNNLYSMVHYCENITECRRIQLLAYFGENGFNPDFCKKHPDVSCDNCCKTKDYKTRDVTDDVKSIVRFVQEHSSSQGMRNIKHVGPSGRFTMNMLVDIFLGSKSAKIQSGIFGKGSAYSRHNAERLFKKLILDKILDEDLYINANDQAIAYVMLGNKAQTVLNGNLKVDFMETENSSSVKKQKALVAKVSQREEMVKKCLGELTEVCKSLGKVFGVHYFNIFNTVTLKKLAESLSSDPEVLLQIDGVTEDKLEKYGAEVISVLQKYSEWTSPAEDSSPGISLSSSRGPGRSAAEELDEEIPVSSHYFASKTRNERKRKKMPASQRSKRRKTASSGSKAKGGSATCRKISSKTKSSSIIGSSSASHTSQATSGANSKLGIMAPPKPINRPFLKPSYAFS
# WRN inhibitor: WRN helicase (human) inhibition | AID 651768 | 0.46% of 360,000 active | WRN helicase unwinding, fluorescent forked duplex, kinetic | Potency, µM (doses to about 114 µM), for the others: at the highest dose activity change, negative = inhibition, hits mostly inhibitors | Q14191; note: nearly all actives have a fitted effect of over 55% in size
#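 Fluorescence dequenching readout, ex 525 nm/em 598 nm, kinetic mode: forked duplex DNA (100 nM final) with adjacent fluorophore and quencher unwound by WRN (20 nM final) with 2 mM ATP. Compound preincubation 15 min, room temperature.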
# L3MBTL1 inh: blocks human L3MBTL1; 0.66% of 230,000 active; AID 485360; Q9Y468; Potency, µM (series often up to 57.1 µM), inactives show at the highest dose activity, negative = inhibition, actives largely listed as inhibitors; AlphaScreen L3MBTL1–H3K9me1 peptide binding; note: nearly all actives have a fitted effect of over 60% in size
#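 L3MBTL1 (50 nM) pre-complexed 30 min with biotinylated H3(1-15)K9me1 peptide (75 nM), then compounds added for 30 min at room temperature; AlphaScreen streptavidin donor/nickel chelate acceptor beads (10 ug/mL final) read after 30 min dark incubation.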
# APE1 inh: inhibitors of human APE1 endonuclease; P27695; recombinant APE1, TAMRA/BHQ-2 abasic DNA cleavage fluorescence; Potency, µM (series often up to 65.8 µM), for inactives: top-dose activity change, negative = inhibition, actives largely listed as inhibitors; 0.35% of 350,000 active;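 note: plate controls were vehicle for no effect and reference inhibitor for full effect; nearly all actives have a fitted effect of over 55% in size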
#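 Kinetic fluorescence read (525 ex/598 em nm, three reads 60 s apart) of AP-site incision; signal = third minus first read. Enzyme 0.75 nM, dual-labelled THF duplex 50 nM, compound preincubation 15 min RT.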
# RECQ1 helicase: blocks DNA unwinding by human RECQ1 | RECQ1 DNA unwinding, red fluorescence kinetic read | 0.54% of 240,000 active | Potency, µM (top dose mostly 57.3 µM), for the others: at the highest dose activity, negative = inhibition, actives largely listed as inhibitors | P46063;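 note: plate controls were vehicle for no effect and no enzyme for full effect; nearly all actives have a fitted effect of over 30% in size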
#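 RECQ1T1 50 nM; forked duplex (20 bp + 30-nt ss tails) 200 nM, ATP 2 mM final; pH 8.0, 2 mM MgCl2, 2.5 ug/ml poly(dI-dC); 15 min compound preincubation; discontinuous kinetic read over 2 h at RT.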
# * = called active by the depositor; i = inactive; ? = inconclusive; . = not tested or not shown; ! = not active in a repeat; [ ] = another dose, or the depositor's remark. Calls come from the whole dose curve; as a rule, active = well fitted curve in the direction sought with a large enough effect; inconclusive = small, poorly fitted or top-dose-only effect, or another doubt; inactive = no such curve, though single readings can be large; an effect the other way counts as inactive or inconclusive. Unless noted, % is set by controls: 0 for no effect and ±100 for the full control effect; potency is the fitted concentration of half-maximal effect.
SMILES,BLM inh,WRN inhibitor,L3MBTL1 inh,APE1 inh,RECQ1 helicase
O=C(O)C1Nc2c(C(=O)N3CCOCC3)cccc2C2C=CCC12 (stereo unspecified),-2%,56µM*,3.5µM*,?,-17%
N#CC1(C#N)C(c2ccccc2)OC23CCCCC2C1(C#N)C(=N)O3 (stereo unspecified),-5%,?,-1%,-2%,13µM*
COc1cc(/C=C2\SC(=N)N(c3ccc(F)cc3)C2=O)ccc1O,-8%,-15%,.,-9%,-2%
CC1Cc2cc(C(=O)O)ccc2O1 (stereo unspecified),-2%,1%,1%,-12%,10%
Oc1ccc(/C=N/N=C(c2ccccc2)c2ccccc2)c(O)c1O,?,6.7µM*,3.5µM*,?,-17%
C/C(CC(=O)N1CCN(C=O)CC1)=N\NC(=O)c1cc2ccccc2cc1O,-8%,?,9%,-8%,28µM*
COc1ccc(-c2cnc3c(NC(C)=O)cc(-c4cccc(C(=O)NCCN(C)C)c4)cn23)cc1OC,.,25µM*,.,.,.
CC(=O)N1CCc2c(sc(NC(=O)C3CC3)c2-c2nc3ccccc3s2)C1,-10%,-14%,-8%,?,i
Cc1ccccc1/C=N/n1c(-c2ccccn2)n[nH]c1=S,3%,-12%,22µM*,1%,-4%
CCCNC(=O)OC[C@@H]1O[C@H](CCO/N=C\[C@@H](C)[C@H](OCc2ccccc2)C(C)C)C=C[C@@H]1Oc1ccc(OC)cc1,-2%[12.4 µM],.,.,-10%[12.4 µM],4%[11.5 µM]
CCOc1ccc2nc(NC3=NC(c4ccc(OC)cc4)CC(=O)N3)nc(C)c2c1 (stereo unspecified),-14%,50µM*,-27%,?,-39%
Cc1ccnc(NS(=O)(=O)c2ccc(NC(=O)C3CCCCC3)cc2)n1,-1%,-4%,7%,0%,-1%
C=C1CC[C@@H]2[C@](C)(CO)[C@H](O)CC[C@@]2(C)[C@@H]1C/C=C1/C(=O)OC[C@H]1O,.,.,.,0%,.
O=[N+]([O-])c1cccc2c(S(=O)(=O)N3CCOCC3)cccc12,-8%,-11%[11.6 µM],-15%,11µM*,.
COc1cc(-c2cnc3c(NC=O)cc(-c4cccc(C(=O)NCCN(C)C)c4)cn23)cc(OC)c1OC,.,20µM*,.,.,.
O=C(Nc1ccccc1)c1ccc(CN2CCc3ccccc3C2)cc1,-3%,2%,.,-5%,-2%
COc1ccc(/C=C/c2nc(C#N)c(N3CCC(C)CC3)o2)cc1OC,-1%,.,.,.,.
CNc1nc(-c2ccccc2)[n+](-c2ccc(C)cc2)s1,5%,50µM*,-5%,-6%,-6%
O=C(Cc1cccc2ccccc12)N/N=C/c1ccc(OC(=O)/C=C/c2ccco2)cc1,-8%,-5%[57.1 µM],25µM*,?,-7%
O=C(Nc1ccc(Cl)cc1Cl)c1cc(S(=O)(=O)N2CCc3ccccc32)ccc1F,-9%,.,.,.,.
Nc1c(N=Nc2ccc(-c3ccc(N=Nc4cc(S(=O)(=O)O)c5ccccc5c4N)cc3)cc2)cc(S(=O)(=O)O)c2ccccc12,4µM*,.,.,32µM*,10µM*
Cc1o[nH]c(=O)c1CCC(N)C(=O)O (stereo unspecified),.,.,.,-10%,-11%
COc1c(O)cc2c(c1O)C1OC(CO)C(O)C(O)C1OC2=O (stereo unspecified),.,1%,11%,0%,.
Cc1ccccc1C1=CCN(c2ncc(NC(=O)c3ccc(Cl)cc3)cc2C(=O)O)CC1,-10%,.,.,.,.
O=C1C=CC(=O)N1c1cccc(-c2ccccc2)c1,4%,32µM*,-16%,7%,-5%
SMILES,BLM inh,WRN inhibitor,L3MBTL1 inh,APE1 inh,RECQ1 helicase
Cc1cccnc1NCc1ccc(O)c2ncccc12,1%,-6%,28µM*,4%,-1%
COc1ccc(-c2cc(=O)c3c(O)c(OC)c(OC)c(OC)c3o2)cc1OC,6%,.,.,-3%,-1%
COc1cccc(C2CC(=O)Nc3c2ccc(C)c3C)c1OC (stereo unspecified),-2%,.,.,.,.
O=C(c1coc(=O)c(Br)c1)N1CCOCC1,1%,?,14µM*,13µM*,-9%
CCCCCCCCCc1ccc(OCCOCCO)cc1,.,.,.,-1%,.
c1cc(N2CCCCC2)nc(N2CCCCC2)n1,.,7%,.,.,.
Cc1c(O)c2ccccc2oc1=O,-1%,3%,.,12%,i
Cc1ccnc2c1ccc1cccnc12,.,-13%,3.5µM*,1%,.
CCOC(=O)c1nn(-c2ccccc2)c(=O)c2c(N)scc12,-7%,?,-9%,-1%,-3%

# Compound activity deposited in PubChem by National Center for Advancing Translational Sciences (NCATS).
